Most compounds without a hit are left out; they make up all but 2.9% or so of the library.
PG9 Ab binder: small molecules binding HIV-1 gp120 antibody PG9; TR-FRET gp120-PG9 antibody binding; actives 0.43% (n = 360,000); inhibition, % at 6.7 µM; in the data active means inhibition above about 8.5%
NR1D1 modulator: modulators of human Rev-erb alpha DNA binding | P20393 | Rev-erbα–FITC-DNA binding, fluorescence polarization, 90 min | activity, % at 10 µM | actives 0.79% (n = 370,000) | AID 1259318;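 active means activity above about 14%, limit read from the data; passing the limit was not always enough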
EP2 mod: modulators of human EP2 prostaglandin E2 receptor; induction, % at 25 µM; actives 0.83% (n = 260,000); P43116; EP2-expressing cells, cAMP HTRF FRET, PGE2 co-stimulation;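 active means compounds whose cAMP rise, as percent of the full-agonist control response, exceeds 60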;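 further: rat C6 glioma line stably carrying human EP2 under a CMV promoter; the protocol text gives 20 µM as final concentration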
Target sequence (P43116 whole entry, looked up): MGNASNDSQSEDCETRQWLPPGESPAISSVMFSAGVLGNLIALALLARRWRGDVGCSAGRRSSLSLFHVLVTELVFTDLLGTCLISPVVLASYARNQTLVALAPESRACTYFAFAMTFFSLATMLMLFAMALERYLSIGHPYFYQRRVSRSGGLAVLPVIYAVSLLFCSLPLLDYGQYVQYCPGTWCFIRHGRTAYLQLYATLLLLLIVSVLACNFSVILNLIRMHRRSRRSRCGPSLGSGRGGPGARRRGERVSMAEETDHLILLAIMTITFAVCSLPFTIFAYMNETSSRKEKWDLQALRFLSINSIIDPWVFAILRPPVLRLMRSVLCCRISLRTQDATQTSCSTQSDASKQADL
SKN-1 inh: C. elegans SKN-1 inhibition | C. elegans VP596 Pgst-4::GFP/RFP ratio, acrylamide-induced, 24 h | inhibition, % at 21.8 µM | actives 0.49% (n = 360,000);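 active means interference check ratio from 0.5 to 1.5 plus GFP to RFP signal ratio inhibition reaching or exceeding a fixed threshold, cut at about 30% in these data, passing the limit was not always enough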
RAM inhibit: blocks the yeast RAM network | S. cerevisiae dse1pr::URA3 reporter, 5-FOA growth OD615, 2 d; analog-sensitive cbk1-as2 kinase mutant strain | inhibition, % at 50 µM | actives 1.8% (n = 190,000) | AID 868;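 active means inhibition above a set limit, 3 SD over mean compound inhibition, cut at about 8.4% in these data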;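 further: inhibition rescues growth on 5-FOA so higher OD means more RAM inhibition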
EP2 antag: inhibitors of human EP2 prostaglandin E2 receptor; AID 1422; actives 0.52% (n = 260,000); C6 glioma cells expressing human EP2, cAMP TR-FRET; cells stimulated with saturating PGE2; inhibition, % at 25 µM; P43116;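 active means percent inhibition above 40 after rounding to a whole number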;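 further: rat C6 glioma host cells with rolipram phosphodiesterase inhibitor present; the protocol text gives 20 µM as final concentration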
RAM 5-FOA: RAM network inhibition, efflux-deficient strain; S. cerevisiae efflux-deficient reporter strain, 5-FOA growth OD615, 2 days; 1,200 tested, under 10 active; shares compounds with RAM inhibit; max inhibition, %; call rule not given here
Large screens that a line does not name were inactive (follow-up assays come after a bar, where shown).

O=C(Cn1cnc2sc3c(c2c1=O)CCCC3)OC1CCCCC1	none (no result: PG9 Ab binder, NR1D1 modulator, SKN-1 inh, RAM inhibit)
COc1cccc(/C=C(/C(=O)OCC(=O)NC2CCCCCCC2)c2ccccc2)c1	RAM inhibit 13 | RAM 5-FOA inactive
O=C(CC(c1ccccc1)(c1ccccc1)c1ccccc1)N[C@@H](Cc1ccccc1)C(=O)O	RAM inhibit 13 | RAM 5-FOA inactive
CCOC(=O)C(C)(C)N(Cc1cccc(C)c1)S(=O)(=O)c1cccc([N+](=O)[O-])c1	RAM inhibit 13 | RAM 5-FOA inactive
C=CCSc1nc2ccccc2c2nc(-c3ccccc3)nn12	RAM inhibit 13.0 | RAM 5-FOA inactive
CC[C@@H](Cn1nc(-c2cccs2)ccc1=O)NC(=O)CCn1ncc2ccccc21	none (no result: PG9 Ab binder, NR1D1 modulator, SKN-1 inh, RAM inhibit)
CCOC(=O)c1ccc(COC(=O)c2ccc3c(c2)-c2ccccc2C3=O)cc1	RAM inhibit 12 | RAM 5-FOA inactive
CCOC(=O)C1=C(Cc2ccc(OC)cc2)C(=O)c2ccccc2C1=O	RAM inhibit 12 (no result: PG9 Ab binder, NR1D1 modulator, EP2 antag) | RAM 5-FOA inactive
N#Cc1c(-c2ccc(F)cc2)cc(-c2ccccc2)nc1SCC(=O)NCC(=O)O	none (no result: RAM inhibit)
O=C(Nc1ccccc1-c1nnc(SCc2ccccc2)o1)c1ccccc1	RAM inhibit 19 | RAM 5-FOA inactive
O=C(CCCOc1ccc(Cl)cc1Cl)N/N=C/c1ccccc1	RAM inhibit 12.3 | RAM 5-FOA inactive
COc1ccc(NC(=O)N(CCc2ccccc2C)Cc2cc3ccc(C)c(C)c3[nH]c2=O)cc1	none (no result: PG9 Ab binder, NR1D1 modulator, SKN-1 inh, RAM inhibit)
C=C(C)CN1C(=O)C(C)SC1=NN=C1SCC(=O)N1C (configuration not stated)	none (no result: EP2 mod, RAM inhibit, EP2 antag)
CCOc1cc(/C=N/N=C2/NC(=O)C(CC(=O)O)S2)ccc1OS(=O)(=O)c1ccc(C)cc1 (configuration not stated)	RAM inhibit 12 | RAM 5-FOA inactive
COCCNC(=O)Cn1cc(/C=C2/C(=O)NC(=O)N(c3ccc4ccccc4c3)C2=O)c2ccccc21	none (no result: PG9 Ab binder, NR1D1 modulator, SKN-1 inh, RAM inhibit)
O=C(/C=C/c1ccccc1)n1cnnc1SC/C=C/c1ccccc1	RAM inhibit 12 | RAM 5-FOA inactive
N#Cc1nc(Cc2cccc3ccccc23)oc1N1CCCCC1	RAM inhibit 12.1 | RAM 5-FOA inactive
CCOC(=O)CNC(=O)CSc1nnc2n(Cc3ccc(C)cc3)c3ccccc3n12	none (no result: PG9 Ab binder, NR1D1 modulator, SKN-1 inh, RAM inhibit)
CCOC(=O)c1sc(-c2ccccc2)cc1NC(=O)c1ccc(S(=O)(=O)N(CCOC)CCOC)cc1	RAM inhibit 18.2 | RAM 5-FOA inactive
COc1cccc(CNC(=O)CNC(=S)N(Cc2ccccc2)Cc2ccccc2F)c1	RAM inhibit 12.3 | RAM 5-FOA inactive
N#Cc1nc(Cc2ccccc2)oc1N1CCC(Cc2ccccc2)CC1	RAM inhibit 12.8 | RAM 5-FOA inactive
Cc1cc(C)c2nc(SCC(=O)Nc3cc(C)on3)c(C)cc2c1	none (no result: EP2 mod, RAM inhibit, EP2 antag)
COc1ccc([C@H]2CN(Cc3ccccc3)C[C@@H]2NC(C)=O)cc1	none (no result: PG9 Ab binder, NR1D1 modulator, SKN-1 inh, RAM inhibit)
CCCNS(=O)(=O)c1ccc(CCC(=O)Nc2cc(Cl)ccc2Oc2ccccc2)cc1	RAM inhibit 12 | RAM 5-FOA inactive
Cc1cc(C(=O)COc2ccc(Cl)cc2Br)c(C)n1C	RAM inhibit 11.7 | RAM 5-FOA inactive
COc1ccc(C(=O)Nc2cc(OC)c(Cl)cc2OC)cc1	RAM inhibit 11 | RAM 5-FOA inactive
O=C(CNC(=S)N(Cc1ccccc1)Cc1ccccc1F)NCc1ccc(Cl)cc1	RAM inhibit 16.4 | RAM 5-FOA inactive
Cc1ccc(Cl)cc1NC(=O)CSc1nnc2c(n1)[nH]c1ccc(F)cc12	none (no result: PG9 Ab binder, NR1D1 modulator, SKN-1 inh, RAM inhibit)
CC1=CC(C)(C)n2c(O)c(N=NC(N)=S)c3c(C)c(C)cc1c32	none (no result: RAM inhibit)
COc1cccc(CSc2nc3cc4c(cc3cc2C)OCCO4)c1	RAM inhibit 18.0 | RAM 5-FOA inactive
COC(=O)c1sc(-c2ccccc2)cc1NC(=O)c1ccccc1	none
COc1ccccc1CN(Cc1ccc(NC(C)=O)cc1)CC1CCCO1 (configuration not stated)	none (no result: PG9 Ab binder, NR1D1 modulator, SKN-1 inh, RAM inhibit)
Cc1ccc2cc(CN(Cc3cccs3)C(=O)NC3CCCCC3)c(=O)[nH]c2c1C	none (no result: PG9 Ab binder, NR1D1 modulator, SKN-1 inh, RAM inhibit)
COc1ccccc1-c1nc(C#N)c(N2CCC(Cc3ccccc3)CC2)o1	RAM inhibit 13.1 | RAM 5-FOA inactive
S=C(c1ccc(-c2ccccc2Cl)o1)N1CCOCC1	RAM inhibit 12.4 (no result: PG9 Ab binder, NR1D1 modulator) | RAM 5-FOA inactive
Cc1ccc2[nH]c(=O)c(CN(CC3CCCO3)C(=O)Nc3ccccc3Cl)cc2c1 (configuration not stated)	none (no result: PG9 Ab binder, NR1D1 modulator, SKN-1 inh, RAM inhibit)
COc1ccc(CNc2oc(COc3ccccc3)nc2C#N)cc1	none (no result: EP2 antag)
Nc1c(S(=O)(=O)c2ccccc2)c2nc3ccccc3nc2n1CCN1CCOCC1	none
COc1ccc(CNc2c(-c3cc(OC)c(OC)c(OC)c3)nc3cnccn23)cc1	none (no result: PG9 Ab binder, NR1D1 modulator, SKN-1 inh, RAM inhibit)
O=[N+]([O-])c1ccc(C2CCCC/C2=N/OCc2ccc(F)cc2)c([N+](=O)[O-])c1 (configuration not stated)	RAM inhibit 13 | RAM 5-FOA inactive
Cn1cccc1C(=O)OCc1cc(Cl)cc2c1OCOC2	RAM inhibit 12.4 | RAM 5-FOA inactive
Fc1ccccc1-c1nc(-c2ccccc2)no1	none
COc1ccc(Cc2nnc(NC(=O)C(C)C)s2)cc1	none (no result: RAM inhibit)
COCCCn1c(SCCc2ccccc2)nc2cc(OC)c(OC)cc2c1=N	none
CN1CCN(c2oc(Cc3cccc4ccccc34)nc2C#N)CC1	none (no result: RAM inhibit)
CCN(CC)CCN(Cc1cc2c(C)cc(C)cc2[nH]c1=O)C(=O)Nc1ccc(Cl)cc1	none (no result: PG9 Ab binder, NR1D1 modulator, SKN-1 inh, RAM inhibit)
COc1cccc(/C=C/C(=O)OCC(=O)Nc2ccccc2Sc2ccccc2)c1	RAM inhibit 24 | RAM 5-FOA inactive
Cc1ccc(N/N=C/c2c(C)c(C#N)c(=O)n(C)c2O)cc1C	RAM inhibit 13 | RAM 5-FOA inactive
Cc1cc(SC(C)C(=O)Nc2ncc(Cl)cc2Cl)nc2ccccc12 (configuration not stated)	RAM inhibit 12.4 | RAM 5-FOA inactive
C=CCN(c1ccccc1Cl)S(=O)(=O)c1cccc(C(=O)NCCc2ccc(OC)cc2)c1	RAM inhibit 14 | RAM 5-FOA inactive
CCc1nn(CC(=O)N2CCCC2)c(=O)c2cc3oc(C)cc3n12	none (no result: PG9 Ab binder, NR1D1 modulator, SKN-1 inh, RAM inhibit)
COC(=O)c1c(C)[nH]c(C)c1-c1ccccc1	none
CS(=O)(=O)c1ccc2nc(NC(=O)CCS(=O)(=O)c3ccccc3)sc2c1	none (no result: EP2 mod, RAM inhibit, EP2 antag)
Cc1ccccc1N1C(=O)CC1(C#N)c1ccc(OCc2ccccc2)cc1 (configuration not stated)	RAM inhibit 11 | RAM 5-FOA inactive
CCCC(=O)Oc1ccc(N(C(=O)CCC)S(=O)(=O)c2cccc([N+](=O)[O-])c2)cc1	none
